# Source: PubChem BioAssay (National Center for Advancing Translational Sciences (NCATS))
# Integrin act MD – activates integrin-mediated alleviation for muscular dystrophy | alpha7betagal myoblasts, beta-gal FDG fluorescence, 48 h | Potency, µM (doses to about 38.3 µM), for the others: top-dose activation, most hits filed as activators | 0.064% of 350,000 active;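 also: 100% = response of the positive control SU9516; nearly all actives have a fitted effect of over 60% in size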
#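 Alpha7betagal+/- myoblasts (passage 13) were plated 16-24 hr, then exposed to compounds (1:260 dilution of DMSO stock) for 48 hours at 37C. After MPER lysis, β-galactosidase reporter activity was read as FDG fluorescence (ex 480/em 540) after 30 minutes.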
# BRCA1 expr up – activators of BRCA1 expression. Potency, µM (titrated, usually from 46.1 µM), for the others: at the highest dose activation, usual class: activators. MCF7-BRCA1-FFLuc reporter, luminescence, 48 h; response scale: scaled: vehicle 0%, 10 µM genistein 100%. AID 624202. 1.1% of 380,000 active; also: nearly all actives have a fitted effect of over 80% in size
#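 First, MCF7-BRCA1-FFLuc cells (2000/well) attach for 2 h; next, compounds are pin-added and incubated 48 h at 37 °C; finally, luciferase reagent is added and luminescence read after 15 min.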
# GLP-1R inv ag – acts as inverse agonist at human GLP-1 receptor; Potency, µM (top dose mostly 38.3 µM), for inactives: top-dose activity change, negative = inhibition, most hits filed as inhibitors; P43220; 1.6% of 410,000 active; AID 624417; HEK293 GLP-1R CRE-luciferase, luminescence, 24 h; GLP-1R form is constitutively active; also: % is scaled to controls: 0 for no effect and ±100 for the full control effect; nearly all actives have a fitted effect of over 55% in size
# Target sequence (P43220 whole entry, looked up): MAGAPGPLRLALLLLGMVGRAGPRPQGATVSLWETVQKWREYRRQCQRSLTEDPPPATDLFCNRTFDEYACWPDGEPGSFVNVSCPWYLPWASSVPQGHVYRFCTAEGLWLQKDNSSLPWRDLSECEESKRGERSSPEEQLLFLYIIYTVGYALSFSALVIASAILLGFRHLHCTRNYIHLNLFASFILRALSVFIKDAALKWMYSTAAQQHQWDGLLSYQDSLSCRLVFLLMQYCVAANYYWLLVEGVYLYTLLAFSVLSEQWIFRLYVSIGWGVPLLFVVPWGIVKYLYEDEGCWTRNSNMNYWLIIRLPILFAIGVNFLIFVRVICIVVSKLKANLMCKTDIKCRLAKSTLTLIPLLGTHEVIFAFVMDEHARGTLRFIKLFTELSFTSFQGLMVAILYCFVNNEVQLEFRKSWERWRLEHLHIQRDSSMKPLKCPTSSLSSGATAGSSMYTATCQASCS
#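 Assay principle: reduced luminescence from a cAMP-responsive reporter in HEK293 cells co-expressing a constitutively active GLP-1R. Conditions: 24 hr compound incubation, 37 deg C, 5% CO2.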
# GLP1R ag – agonists of human GLP-1 receptor | 0.007% of 380,000 active | Potency, µM (doses to about 45.6 µM), for the others: at the top dose activation, usual class: activators | HEK293 GLP-1R CRE-luciferase, luminescence, 4-6 h; cells express a hypersensitive GLP-1R form | AID 624172; also: % of control where 0% means no effect
# GLP1R cytotox – cytotoxicity in counter-screen for GLP-1R inverse agonists; HEK293 cAMP-luciferase reporter cells, luminescence, 24 h; Potency, µM (top dose mostly 38.3 µM), without a hit: at the highest dose activity change, negative = inhibition, actives largely listed as inhibitors; 0.13% of 410,000 active;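 also: loss of luciferase light is scored as toxicity; % is scaled to controls: 0 for no effect and ±100 for the full control effect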
#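 Compound-treated cells are incubated 24 hr at 37 deg C under 5% CO2 after a 12 hour attachment period, then luciferase detection reagent is added and luminescence is measured following 12 min at room temperature; lowered signal indicates toxicity.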
# Active calls of the source: *; ? = inconclusive; . = no result given; [ ] = remark or other dose. Sampled rows, rich in hits. Any-hit rate of the full collection: about 2.7%. Calls follow the shape of the dose curve; as a rule, active = well fitted curve in the direction sought with a large enough effect; inconclusive = small, poorly fitted or top-dose-only effect, or another doubt; inactive = no such curve, though single readings can be large; an effect the other way counts as inactive or inconclusive. Potency is read from the fitted curve at half-maximal effect.
SMILES,Integrin act MD,BRCA1 expr up,GLP-1R inv ag,GLP1R ag,GLP1R cytotox
COc1ccc(C(=O)NC(=S)Nc2ccc(CN3CCCCC3)cc2)cc1Cl,-35%,-18%,8.9µM*,11%,?
COc1ccc(CCC(=O)NO)cc1,.,-5%,.,.,.
COC(=O)c1ccc(COc2ccc(C)cc2[N+](=O)[O-])o1,12%,5.6µM*,7%,13%,13%
Cc1nc([N+](=O)[O-])c(Br)n1CC(=O)c1ccc(Cl)cc1,1%,-74%,?,-48%,-18%
COc1ccc(CN2CSC(=S)N(Cc3ccc(OC)cc3)C2)cc1,-55%,-46%,?,19%,2%
Clc1cc(Cl)cc(Nc2ncnc(-n3cccc3)n2)c1,-2%,-35%,14%,13%,2%
Cc1cc(C)c(S(=O)(=O)NCC2CCC(C(=O)NCCc3ccccc3)CC2)c(C)c1 (stereo not given),.,.,-8%,.,10%
COc1ccccc1C(=O)NNC(=O)c1cccc(F)c1,-8%,-24%,8.9µM*,-2%,1%
Cc1cc(C)c2nc(N(CCCN(C)C)C(=O)c3ccc(S(=O)(=O)N4CC(C)OC(C)C4)cc3)sc2c1 (stereo not given),-45%,-32%,10µM*,-8%,11%
Cc1ccc(CCNC(=O)Cn2nc(-c3ccc(C)cc3)ccc2=O)cc1,.,.,-7%,.,9%
Cc1ccc(C)c(N2CCN(C(=O)c3cc(S(=O)(=O)N4CCCCCC4)cn3C)CC2)c1,.,-62%,?,-11%,3%
COc1ccc(CNC(=O)Cn2nnc(-c3ccc(C(F)(F)F)cc3)n2)cc1,.,.,-3%,.,4%
Cc1ccc2occ(CC(=O)N(Cc3ccc(Cl)cc3)C3CCS(=O)(=O)C3)c2c1 (stereo not given),.,.,11µM*,.,-7%
O=C(CCSc1ccc(Cl)cc1)N1CCCCCC1,-18%,13µM*,?,0%,3%
O=C(NCCCOc1ccc([N+](=O)[O-])cc1Cl)OCc1ccccc1,-9%,-22%,-27%,28%,-12%
Cc1ccccc1S(=O)(=O)Cc1ccc(C(=O)N2CCN(c3cccc(C)c3C)CC2)o1,-47%,-96%,4.5µM*,-18%,?
COc1ccc(Cl)cc1NC(=O)CN(C)CC(=O)Nc1ccc(C)cc1Br,9%,-33%,7.9µM*,21%,-11%
O=C(NNCc1ccc(O)cc1)c1ccccc1Cl,10%,13µM*,-7%,-5%,-2%
CN(C)c1ccc(N=Cc2ccnc3ccccc23)cc1,.,0%,.,.,.
FC(F)Sc1ccc(NC(=S)NC(c2ccccc2)c2ccccc2)cc1,-73%,-88%,4µM*,-5%,?
CC(/C=C/c1ccccc1)=N\NC(N)=S,-4%,62%,2.5µM*,2%,?
COc1ccc(NC(=O)c2cnn(-c3ccccc3)c2C)cc1,32%,?,7.9µM*,2%,-17%
CCCCCCOc1ccc(NC(=O)CC2C(=O)N(CC)C(=S)N2Cc2ccco2)cc1 (stereo not given),-56%,-94%,7.1µM*,-5%,?
O=C1/C(=C/c2ccc(Cl)cc2)SC(=S)N1CCC(=O)N1CCCCC1CCO (stereo not given),-50%,-58%,?,-4%,?
CCOc1ccc(NC(=O)Nc2ccccc2SC)cc1,-2%,2.8µM*,?,1%,3%
SMILES,Integrin act MD,BRCA1 expr up,GLP-1R inv ag,GLP1R ag,GLP1R cytotox
CCc1cc2ccccc2nc1SCC(=O)NC1CCCC1,2%,-35%,10µM*,18%,11%
CC(=O)c1ccc(N2CCN(C(=O)c3cc(S(=O)(=O)N4CCCCCC4)cn3C)CC2)cc1,.,5%,4%,6%,5%
CC(=O)c1ccc(OCC(=O)N2CCCCC2)cc1,.,.,.,-3%,.
CC(=O)Nc1nnc(COc2ccc(Cl)cc2)s1,5%,4.5µM*,31%[0.307 µM],-5%,0%[0.307 µM]
O=C(Nc1sc2c(c1C(=O)NCc1cccnc1)CCCC2)c1ccco1,-16%,0%,0%,19%,2%
Oc1ccc(-c2csc(Nc3ncccn3)n2)cc1,11%,?,-18%,7%,-6%
CCOc1ccc(NC(=O)Cn2c(=O)n(-c3cccc(Cl)c3)c(=O)c3c2c2cc(C)ccc2n3C)cc1,.,.,17%,.,3%
